Source: PubChem BioAssay (NCATS)
Values without a mark were called inactive. Records with an inconclusive call do not appear. Where a call stands in place of a potency, no number is given. Calls of active or inactive are those of the source. Unless noted, calls come from the whole dose curve; as a rule, active = well fitted curve in the direction sought with a large enough effect; inconclusive = small, poorly fitted or top-dose-only effect, or another doubt; inactive = no such curve, though single readings can be large; an effect the other way counts as inactive or inconclusive.

Key:
[1] = molecular target: Tyrosine-protein kinase Yes (Homo sapiens) (UniProt P07947); test: qHTS for small molecule inhibitors of Yes1 kinase: Primary Screen (AID 686947); note: nearly all actives have a fitted effect of over 60% in size; note: potency is the fitted concentration of half-maximal effect
Procedure, shortened: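 Yes1 (4 nM) preincubated 20 min with compound, then 60 min room-temperature reaction with 0.1 mM ATP and 0.3 mg/mL poly(E4Y) in pH 7.5 Tris, 10 mM MgCl2. ADP measured by ADP-Glo luminescence, normalised to enzyme/no-enzyme controls.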

[2] = qHTS for small molecule inhibitors of Yes1 kinase: Counter Assay (AID 686950);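 note: no kinase present so only ADP-Glo detection of a fixed ADP amount is tested; luminescence from ADP-Glo reporting ADP in a fixed ATP and ADP mixture; series mostly up to about 77 µM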
Procedure, shortened: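 Enzyme-free ADP-Glo interference check: compounds were preincubated 20 min in buffer, then an ATP/ADP mix (0.08 mM ATP, 0.02 mM ADP final) was added for 60 min at room temperature before two-step ADP-Glo luminescence detection.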

[3] = qHTS for Inhibitors of Ubiquitin-specific Protease USP2a Using CHOP2 as the Reporter: K633 Counterscreen (AID 652168); note: series mostly up to about 57 µM
Procedure, shortened: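 Cell-free interference counterscreen without USP2a: compounds pinned into enzyme-free buffer (20 mM Tris pH 8, 2 mM beta-mercaptoethanol, 0.05% Chaps), then DiUb K48-4IQF substrate added (100 nM stock); fluorescence read kinetically, Ex 525/Em 598.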

[4] = qHTS for Inhibitors of Ubiquitin-specific Protease USP2a Using CHOP2 as the Reporter: Cytotox Assay (AID 652170); details: HCT116 viability, CellTiter-Glo luminescence, 72 h; note: potency is the fitted concentration of half-maximal effect; nearly all actives have a fitted effect of over 70% in size
Procedure, shortened: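 HCT116 human colon cancer cells, 600 per well in DMEM with 10% FBS, exposed to compounds for 72 hr at 37 deg C. ATP measured by CellTiter-Glo luminescence, normalized to DMSO cells and no-cell background.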

[5] = molecular target: Ubiquitin carboxyl-terminal hydrolase 2 (Homo sapiens) (UniProt O75604); test: qHTS for Inhibitors of Ubiquitin-specific Protease USP2a Using CHOP2 as the Reporter: K484 Substrate (AID 652173); details: USP2 cleavage of DiUb K48 IQF substrate, fluorescence;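 note: cleavage of internally quenched K48 di-ubiquitin substrate measured as rising fluorescence over time; potency is the fitted concentration of half-maximal effect; nearly all actives have a fitted effect of over 70% in size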
Procedure, shortened: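 USP2 (dispensed at 5 nM) was pinned with compounds, then DiUb K48 internally quenched fluorescent substrate (dispensed at 100 nM) was added. The buffer was 20 mM Tris pH 8, 2 mM beta-mercaptoethanol and 0.05% CHAPS. Cleavage was read kinetically as rising fluorescence, Ex 525/Em 598.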

[6] = qHTS assay for small molecule activators of the p53 signaling pathway (AID 651743; active = well fitted activation curve with a large enough effect in the signal ratio, not every such curve was filed as active; the % refers to the signal ratio; note: series mostly up to about 92 µM); details: HCT-116 p53RE-bla, beta-lactamase FRET ratio, 16 h; hits give high values
Procedure, shortened: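 Cell-based beta-lactamase reporter (p53 response elements, HCT-116 background). After a 5-hour preincubation, cells received compound for 16 hours at 37 C; substrate development ran 2 hours at room temperature.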

[7] = qHTS assay for small molecule activators of the nuclear factor-kappa B (NF-kB) signaling pathway (AID 651749; active = well fitted activation curve with a large enough effect in the signal ratio; the % refers to the signal ratio; note: series mostly up to about 77 µM); details: NF-kB-bla ME-180 cells, beta-lactamase FRET ratio, 16 h; hits give high values
Procedure, shortened: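 Screening used 2,000 ME-180 reporter cells per well exposed to pinned compound (23 nL) or DMSO; after 16 hr at 37C, beta-lactamase expression under NF-kB control was assessed through FRET.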

[8] = qHTS assay for environmental chemicals that activate the Aryl hydrocarbon Receptor (AhR) signaling pathway (AID 651777); details: 1A2-DRE human hepatoma cells, luciferase, 24 h; hits give high values; note: nearly all actives have a fitted effect of over 15% in size
Procedure, shortened: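 Human hepatoma 1A2-DRE cells stably carrying a DRE/CYP1A2 promoter–luciferase reporter, 1,200 cells/well, exposed to compound 24 hr at 37 C. Luciferase read by One-Glo luminescence after 30 min at room temperature; increased signal marks AhR activation.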

[9] = molecular target: Peroxisome proliferator-activated receptor alpha (Homo sapiens) (UniProt Q07869); test: qHTS assay for small molecule agonists of the peroxisome proliferator-activated receptor alpha (PPARalpha) signaling pathway (AID 651778); details: PathHunter PPARalpha complementation, chemiluminescence, 6 h; hits give high values
Procedure, shortened: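 Cells plated at 2,000/well and held overnight at 37 C, 5% CO2, then compound added by pin tool for 6 hr; after PathHunter detection reagent and 60 min at room temperature, chemiluminescence from enzyme complementation was read.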

[10] = qHTS assay for small molecule agonists of the antioxidant response element (ARE) signaling pathway measured by Nrf2-dependant transcriptional activity (AID 720636; active = well fitted curve in the direction sought with a large enough effect in the repeat runs; an effect the other way counts as inactive or inconclusive)
Procedure, shortened: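 ARE-luc HepG2 cells carrying an Nrf2-responsive luciferase reporter, in medium with 1% dialyzed FBS, exposed to compound for 16 hr at 37 C, 5% CO2. Luminescence read 30 min after ONE-Glo addition.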

[11] = qHTS assay for small molecule agonists of the antioxidant response element (ARE) signaling pathway measured by Nrf2-dependant transcriptional activity - cell viability counter screen (AID 720653; active = well fitted curve in the direction sought with a large enough effect in the repeat runs; an effect the other way counts as inactive or inconclusive); details: ARE-bla HepG2 viability, CellTiter-Glo ATP luminescence, 16 h; hits give low values
Procedure, shortened: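 ARE-bla HepG2 cells (2,000/well) rested 5 hrs at 37C/5% CO2, then exposed to compounds in DMSO for 16 hrs. Viability was read in the same wells as intracellular ATP by luminescence, 30 min at room temperature after reagent addition.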

[12] = qHTS assay for cell viability of HEK293 cells (AID 743288); details: ATP luminescence (CellTiter-Glo), 18 h, hits give low values; note: nearly all actives have a fitted effect of over 50% in size
Procedure, shortened: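 Parental HEK293 cells, 2,000 per well, preincubated at least 5 h at 37 C, then exposed to compounds in DMSO for 18 h at 37 C. Viability by CellTiter-Glo ATP luminescence after 30 min at room temperature.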

[13] = qHTS Assay for Identifying Gametocytocidal Compounds (AID 743244); note: potency is the fitted concentration of half-maximal effect; details: P. falciparum 3D7 stage III-V gametocytes, alamarBlue, 72 h; max response: hits give low values
Procedure, shortened: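 A resazurin-based viability read-out was applied to mature P. falciparum gametocytes: 72 h compound treatment, then 24 h dye incubation, with falling fluorescence signalling gametocytocidal effect.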

Tyrosine-protein kinase Yes (Homo sapiens), sequence (P07947 whole entry, looked up): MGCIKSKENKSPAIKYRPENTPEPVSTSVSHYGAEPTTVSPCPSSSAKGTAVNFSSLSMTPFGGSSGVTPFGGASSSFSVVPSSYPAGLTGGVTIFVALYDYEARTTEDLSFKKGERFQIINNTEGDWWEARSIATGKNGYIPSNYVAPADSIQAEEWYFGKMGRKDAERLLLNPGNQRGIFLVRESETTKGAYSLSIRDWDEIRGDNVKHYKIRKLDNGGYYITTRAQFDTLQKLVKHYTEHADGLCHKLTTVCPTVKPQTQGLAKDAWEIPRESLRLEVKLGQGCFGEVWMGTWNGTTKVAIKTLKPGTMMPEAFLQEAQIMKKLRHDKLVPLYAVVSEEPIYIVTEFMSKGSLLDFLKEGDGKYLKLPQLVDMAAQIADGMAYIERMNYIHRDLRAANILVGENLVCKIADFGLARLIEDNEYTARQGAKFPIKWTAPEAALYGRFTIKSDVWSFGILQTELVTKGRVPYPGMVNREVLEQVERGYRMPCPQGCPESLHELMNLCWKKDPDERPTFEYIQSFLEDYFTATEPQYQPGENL
Peroxisome proliferator-activated receptor alpha (Homo sapiens), sequence (Q07869 whole entry, looked up): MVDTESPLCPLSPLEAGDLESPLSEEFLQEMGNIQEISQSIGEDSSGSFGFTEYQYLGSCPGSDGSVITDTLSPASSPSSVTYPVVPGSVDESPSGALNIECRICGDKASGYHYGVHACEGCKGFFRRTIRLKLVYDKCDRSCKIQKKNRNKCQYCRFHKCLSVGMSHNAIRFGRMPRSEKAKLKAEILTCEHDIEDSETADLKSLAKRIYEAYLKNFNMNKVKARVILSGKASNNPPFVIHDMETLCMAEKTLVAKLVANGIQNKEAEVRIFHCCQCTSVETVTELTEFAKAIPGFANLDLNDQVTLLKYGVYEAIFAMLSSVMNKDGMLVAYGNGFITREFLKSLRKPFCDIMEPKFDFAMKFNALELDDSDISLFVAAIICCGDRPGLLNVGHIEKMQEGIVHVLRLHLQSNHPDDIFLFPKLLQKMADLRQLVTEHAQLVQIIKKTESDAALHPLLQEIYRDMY
Ubiquitin carboxyl-terminal hydrolase 2 (Homo sapiens), sequence (O75604 whole entry, looked up): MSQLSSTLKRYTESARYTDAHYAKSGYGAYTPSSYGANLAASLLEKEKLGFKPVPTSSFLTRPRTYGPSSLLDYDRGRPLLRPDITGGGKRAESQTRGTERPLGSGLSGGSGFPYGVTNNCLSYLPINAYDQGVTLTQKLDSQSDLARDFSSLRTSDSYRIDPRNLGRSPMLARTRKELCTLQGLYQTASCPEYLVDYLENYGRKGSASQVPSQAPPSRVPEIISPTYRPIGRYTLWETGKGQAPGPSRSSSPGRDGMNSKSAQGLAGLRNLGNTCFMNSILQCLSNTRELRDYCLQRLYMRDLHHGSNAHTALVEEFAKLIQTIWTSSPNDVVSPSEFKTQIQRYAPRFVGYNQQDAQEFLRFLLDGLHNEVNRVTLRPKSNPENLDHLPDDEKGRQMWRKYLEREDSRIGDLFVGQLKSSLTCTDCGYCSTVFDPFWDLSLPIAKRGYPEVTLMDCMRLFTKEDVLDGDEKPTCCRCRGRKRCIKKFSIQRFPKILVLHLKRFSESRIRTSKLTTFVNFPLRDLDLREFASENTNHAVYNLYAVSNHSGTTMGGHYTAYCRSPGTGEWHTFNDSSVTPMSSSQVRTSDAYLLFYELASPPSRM

## COc1cc2ncnc(Nc3ccc(F)c(Cl)c3)c2cc1NC(=O)C=CCN1CCCCC1
[1]
  Potency: 0.194 µM (active)
[2]
  outcome: inactive

## CN1CC[C@@H](c2c(O)cc(O)c3c(=O)cc(-c4ccccc4Cl)oc23)[C@@H](O)C1
[1]
  Potency: 34.5 µM (active)
[2]
  outcome: inactive

## Nc1nc(-c2nn(Cc3ccccc3F)c3ncccc23)nc(N)c1N1CCOCC1
[1]
  Potency: inactive
[2]
  outcome: inactive

## C#Cc1cccc(Nc2ncnc3cc(OC)c(OCCCCCCC(=O)NO)cc23)c1
[1]
  Potency: 1.73 µM (active)
[2]
  outcome: inactive

## COc1cc2ncn(-c3cc(OCc4ccccc4C(F)(F)F)c(C(N)=O)s3)c2cc1OC
[1]
  Potency: inactive
[2]
  outcome: inactive

## CCOc1cc2ncc(C#N)c(Nc3ccc(F)c(Cl)c3)c2cc1NC(=O)C=CCN(C)C
[1]
  Potency: 0.0434 µM (active)
[2]
  outcome: inactive

## Cc1cccc(C=NNc2cc(N3CCOCC3)nc(OCCc3ccccn3)n2)c1
[1]
  Potency: inactive
[2]
  outcome: inactive

## Cc1ccc(C(=O)Nc2cccc(C(F)(F)F)c2)cc1-c1ccc2nc(NCCN3CCOCC3)ncc2c1
[1]
  Potency: 0.0077 µM (active)
[2]
  outcome: inactive

## Fc1cc(-c2cccc3ncc(-c4cnn(C5CCNCC5)c4)nc23)cc(F)c1CN1CCOCC1
[1]
  Potency: 0.308 µM (active)
[2]
  outcome: inactive

## Cn1c(=O)n(-c2ccc(C(C)(C)C#N)cc2)c2c3cc(-c4cnc5ccccc5c4)ccc3ncc21
[1]
  Potency: inactive
[2]
  outcome: inactive

## Nc1nccc(Oc2ccc(NC(=O)c3c[nH]cc(-c4ccc(F)cc4)c3=O)cc2F)c1Cl
[1]
  Potency: 48.7 µM (active)
[2]
  outcome: inactive

## CC(C)[C@H](C(=O)Nc1ccc(C(=O)NO)cc1)c1ccccc1
[1]
  Potency: inactive
[2]
  outcome: inactive

## Clc1ccc2ncc(-c3cccc(NC4CNC4)n3)n2c1
[1]
  Potency: 0.274 µM (active)
[2]
  outcome: inactive

## CN1CCC(CNc2ccc3ncc(-c4cccc(OC(F)(F)F)c4)n3n2)CC1
[1]
  Potency: 0.0972 µM (active)
[2]
  outcome: inactive

## COc1cc2c(Oc3ccc(-c4cnc(Nc5ccc(F)cc5)n(C)c4=O)cc3F)ccnc2cc1OCCCN1CCOCC1
[1]
  Potency: 0.137 µM (active)
[2]
  outcome: inactive

## CC(C)(C)OC(=O)Nc1ccc(-c2cc(C(=O)NCCCCCCC(=O)NO)no2)cc1
[1]
  Potency: inactive
[2]
  outcome: inactive

## C[C@@H]1CN(CC(=O)Nc2ccc3c(c2)Cc2cccc(-c4cc(=O)cc(N5CCOCC5)o4)c2S3)C[C@H](C)O1
[1]
  Potency: inactive
[2]
  outcome: inactive

## O=C(C=Cc1cccc(S(=O)(=O)Nc2ccccc2)c1)NO
[1]
  Potency: 0.0017 µM (active)
[2]
  outcome: inactive

## Cc1ccc(-c2ncn(-c3ccc(Nc4nccc(-c5cccc(N6CCOCC6)c5)n4)cc3)n2)cn1
[1]
  Potency: 12.2 µM (active)
[2]
  outcome: inactive

## Cc1ccc(S(=O)(=O)Nc2cc(Cl)ccc2C(=O)Nc2nc(-c3ccccc3)cs2)cc1
[3]
  outcome: inactive
[4]
  Potency: 5.26 µM (active)
[5]
  Potency: 1.22 µM (active)
[2]
  outcome: inactive

## N#CCNC(=O)c1ccc(-c2ccnc(Nc3ccc(N4CCOCC4)cc3)n2)cc1
[1]
  Potency: 0.972 µM (active)
[2]
  outcome: inactive

## Nc1cc(C(F)(F)F)c(-c2cc(N3CCOCC3)nc(N3CCOCC3)n2)cn1
[1]
  Potency: inactive
[2]
  outcome: inactive

## O=C(O)c1ccc2cc(-c3ccc(O)c(C45CC6CC(CC(C6)C4)C5)c3)ccc2c1
[1]
  Potency: inactive
[2]
  outcome: inactive

## Cc1cc(Nc2cc(NC(=O)c3c(Cl)cccc3Cl)ccn2)nc(N)n1
[1]
  Potency: 0.194 µM (active)
[2]
  outcome: inactive

## Cn1cncc1[C@@](N)(c1ccc(Cl)cc1)c1ccc2c(c1)c(-c1cccc(Cl)c1)cc(=O)n2C
[1]
  Potency: inactive
[2]
  outcome: inactive

## CCCCN1CCC(CNC(=O)c2c3n(c4ccccc24)CCCO3)CC1
[1]
  Potency: inactive
[2]
  outcome: inactive

## CCN1CCN(CC(=O)Nc2ccc(-c3cccc4c(=O)cc(N5CCOCC5)oc34)c3sc4ccccc4c23)CC1
[1]
  Potency: inactive
[2]
  outcome: inactive

## CC(C)(C)c1cc(NC(=O)Nc2ccc(-c3cn4c(n3)sc3cc(OCCN5CCOCC5)ccc34)cc2)no1
[1]
  Potency: inactive
[2]
  outcome: inactive

## O=C(O)CCCc1c[nH]c2ccccc12
[6]
  activation: -6.63%
[7]
  activation: -1.42%
[8]
  activation: 1.2%
[9]
  max response: -0.171%
[10]
  outcome: inactive
[11]
  max response: 0.64%
[12]
  max response: -3.33%

## NC(=O)c1c(OCc2c(F)cc(Br)cc2F)nsc1NC(=O)NCCCCN1CCCC1
[1]
  Potency: 0.0019 µM (active)
[2]
  outcome: inactive

## COc1ccc(CC2SC(=O)NC2=O)cc1C(=O)NCc1ccc(C(F)(F)F)cc1 (centres undefined)
[1]
  Potency: inactive
[2]
  outcome: inactive

## Cc1ccc(C(N)=O)cc1Nc1nccc(-c2cn(C(C)C)c3cnccc23)n1
[1]
  Potency: 0.547 µM (active)
[2]
  outcome: inactive

## C=CC(=O)Nc1cccc(Oc2nc(Nc3ccc(N4CCN(C)CC4)cc3OC)ncc2Cl)c1
[1]
  Potency: 4.87 µM (active)
[2]
  outcome: inactive
[13]
  Potency: 14.8 µM (active)
